High-throughput results from PubChem.
TrxR1 substrate: is turned over as a substrate by rat TrxR1; O89049; Potency, µM (top dose mostly 114 µM), for inactives: at the top dose activity change, negative = substrate turnover; AID 588456; purified TrxR1 substrate turnover, NADPH consumption readout; 390,000 compounds, 0.01% hits; also: potency is read from the fitted curve at half-maximal effect; % is scaled to controls: 0 for no effect and ±100 for the full control effect; nearly all actives have a fitted effect of over 50% in size
Target sequence (O89049 whole entry, looked up): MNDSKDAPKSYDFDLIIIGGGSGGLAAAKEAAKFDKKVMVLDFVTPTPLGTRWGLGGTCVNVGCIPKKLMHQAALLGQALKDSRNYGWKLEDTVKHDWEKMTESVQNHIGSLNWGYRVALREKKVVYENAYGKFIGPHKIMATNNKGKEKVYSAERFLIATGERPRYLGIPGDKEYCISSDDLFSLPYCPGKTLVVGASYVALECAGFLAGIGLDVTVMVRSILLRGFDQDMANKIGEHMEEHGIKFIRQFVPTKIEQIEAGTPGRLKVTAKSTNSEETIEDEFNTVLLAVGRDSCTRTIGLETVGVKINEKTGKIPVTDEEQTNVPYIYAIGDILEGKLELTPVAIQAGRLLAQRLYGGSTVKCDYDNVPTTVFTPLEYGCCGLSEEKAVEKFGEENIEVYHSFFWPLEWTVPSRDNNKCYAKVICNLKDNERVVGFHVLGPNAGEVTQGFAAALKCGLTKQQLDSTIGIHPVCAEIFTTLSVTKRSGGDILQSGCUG
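Rat TrxR1, dispensed at 90 nM, was prereduced with 400 uM NADPH (final) for 5 min at ~22 deg C, then incubated with compound 15 min before 400 uM selenite. A first-read NADPH fluorescence drop versus no-compound background flagged substrates.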
Giardia killer: kills Giardia lamblia; Giardia lamblia trophozoite viability; activity change, % at 7.66 µM, hits read low; 340,000 compounds, 0.15% hits; AID 540267; in the data active = activity change below about -80%; inconclusive = between about -30% and that limit;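 also: parasites exposed to compound for two days anaerobically before the ATP read; % is scaled to controls: 0 for no effect and ±100 for the full control effect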
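Compounds were tested on trophozoites seeded at 100 cells/well and held 48 hrs at 37 deg C anaerobically. An ATP-based luminescent kit measured the remaining live cells.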
mIDH1 inhibitor: blocks human mutant IDH1 R132H enzyme | IDH1-R132H enzyme, NADPH consumption, diaphorase/resazurin fluorescence | Potency, µM (highest dose often 76.6 µM), for the others: at the highest dose activity change, negative = inhibition, actives largely listed as inhibitors | O75874 | 390,000 compounds, 0.093% hits; also: potency is read from the fitted curve at half-maximal effect; % is scaled to controls: 0 for no effect and ±100 for the full control effect; nearly all actives have a fitted effect of over 65% in size
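IDH1-R132H (0.5 ug/mL dispensed) in pH 7.5 Tris buffer was preincubated 30 min with compound, then given a substrate mix of 0.016 mM NADPH and 2 mM alpha-KG for 80 min at room temperature; remaining NADPH was read by diaphorase/resazurin fluorescence.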
rTrxR1 inhibitor: inhibitors of rat thioredoxin reductase 1; AID 588453; Potency, µM (series often up to 114 µM), for the others: top-dose activity change, negative = inhibition, usual class: inhibitors; recombinant rTrxR1, NADPH fluorescence consumption, selenite substrate; 390,000 compounds, 1% hits; O89049; also: potency is read from the fitted curve at half-maximal effect; % is scaled to controls: 0 for no effect and ±100 for the full control effect; nearly all actives have a fitted effect of over 65% in size
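Rat TrxR1 (90 nM in the dispensed reagent) was pre-reduced with 400 uM NADPH for 5 min at room temperature, then incubated with compound for 15 min. After 400 uM selenite was added, NADPH fluorescence (Ex 340/Em 450 nm) was followed for 8 min.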
BRCA1 expr act: activators of BRCA1 expression; MCF7-BRCA1-FFLuc reporter, luminescence, 48 h; response scale: scaled: vehicle 0%, 10 µM genistein 100%; Potency, µM (top dose mostly 46.1 µM), without a hit: top-dose activation, actives largely listed as activators; 380,000 compounds, 1.1% hits; also: potency is read from the fitted curve at half-maximal effect; nearly all actives have a fitted effect of over 80% in size
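Luminescence from a BRCA1-driven firefly luciferase in MCF7 cells was read after 48 h compound exposure at 37 C. Data normalized against DMSO and a 10microM genistein activation control, then curve-fitted across the titration.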
IL2 activator: activators of IL-2 | 360,000 compounds, 0.065% hits | activation, % (series mostly up to about 46 µM) | AID 652025 | IL-2 activation reporter assay, cell-based qHTS; stimulated with anti-CD3/CD4/CD28 beads; in transgenic mouse T cells; in the data active = activation above about 50%; inconclusive = mostly about 30% to 49%; also: 0% is about no effect
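First, unstimulated transgenic mouse T cells were exposed to compound for 60 min. Next, anti-CD3/anti-CD4-coated beads with anti-CD28 were added. Finally, after 18 h at 37 degrees C, EGFP and DsRed were imaged.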
The depositor's hits bear a star; ? = inconclusive; / = not tested or not shown; [ ] = remark or other dose. A selection: hits, their analogues and other compounds. The true share with any hit is near 2.2%. Unless noted, calls follow the shape of the dose curve; as a rule, active = well fitted curve in the direction sought with a large enough effect; inconclusive = small, poorly fitted or top-dose-only effect, or another doubt; inactive = no such curve, though single readings can be large; an effect the other way counts as inactive or inconclusive.

SMILES	TrxR1 substrate	Giardia killer	mIDH1 inhibitor	rTrxR1 inhibitor	BRCA1 expr act	IL2 activator
O=[N+]([O-])c1ccccc1N/N=C\c1ccccc1Cl	-1%	-11	8%	19%[57.1 µM]	2.5µM*	-1
CC1=CC(c2ccccc2)=Nc2ccc(C)cc2N1	10%	-7	0%	-13%	7.1µM*	0
O=C(CCl)N1N=C(c2ccco2)CC1c1cccs1 (configuration not stated)	0%	-2	-3%	2µM*	-97%	-4
CC(C)(C)Cc1nc(-c2ccccn2)no1	-11%	3	4%	-10%	10µM*	-3
CC(=O)Nc1ccc(S(=O)(=O)O)c2cc(S(=O)(=O)O)c(N=Nc3ccc(N=Nc4ccc(S(=O)(=O)O)cc4)c4ccc(S(=O)(=O)O)cc34)c(O)c12	-17%	/	/	-21%	-42%	/
COc1cccc(C(=O)CN2CCN(S(=O)(=O)c3cccc([N+](=O)[O-])c3)CC2)c1	-1%	-18	0%	8.9µM*	25%	-1
CCOC(=O)c1cnc2c(Cl)cc(Cl)cc2c1NCCCN1CCOCC1	5%	14	5%	16µM*	10%	1
COc1ccc(-c2nc3sc(CCNC(=O)c4ccccc4C)c(C)n3n2)cc1	-8%[57.1 µM]	/	5%	-4%[57.1 µM]	29%	/
COC(=O)N1C(=O)[C@@](c2ccc(OC)cc2)(C(C)C)N1C(=O)OC	4%[57.1 µM]	14	-5%	28µM*	-33%	0
CCOC(=O)COn1c(-c2cccc(Cl)c2)nc2ccc([N+](=O)[O-])cc21	-2%	3	10%	-1%	7.1µM*	-3
COc1cccc(NC(=O)Cn2c(=O)n(-c3ccccc3)c(=O)c3c2c2cc(OC)ccc2n3C)c1	1%	/	-1%	2%	-7%	/
Cc1cccc2[nH]c(-c3ccc(NC(=O)c4ccco4)cc3)nc12	40%	-18	-1%	29%	1.8µM*	-1
Cc1cccc(C)c1NC(=O)CSc1nnc(-c2ccco2)c(-c2ccco2)n1	4%	5	1%	3.2µM*	-30%	0
Cn1ccc(C(=O)Nc2ccc(Br)cc2Br)n1	-7%	20	2%	-10%	2.2µM*	0
O=C(C[n+]1cccc2cc(Cl)ccc21)c1cccc([N+](=O)[O-])c1	-8%	/	/	-1%	5%	/
N/C(=N\OC(=O)Cc1ccc(-c2ccccc2)cc1)c1ccccn1	-1%	3	0%	2%	73%	-2
Cc1ccc(C)c(NC(=O)C2CCN(c3cc(C)nc4c(-c5ccc(Cl)cc5)c(C)nn34)CC2)c1	5%	/	3%	26%	-4%	/
Cc1ccc(NC(=O)CSc2n[nH]c(-c3ccc(F)cc3)n2)cc1F	2%[57.1 µM]	/	-10%	11%[57.1 µM]	/	/
Cc1cccc(NS(=O)(=O)c2ccc3c(c2)[C@H]2C=CC[C@H]2[C@@H](c2ccc(F)cc2)N3)c1	5%	/	-15%	3%	/	/
CCOC(=O)c1cnc(SCc2ccc(C)cc2)nc1N	-3%	-22	5%	0%	7.1µM*	-2
CN1/C(=C\C=C(/C#N)C(=O)Nc2ccc(Cl)cc2)C(C)(C)c2ccccc21	-10%	-14	5%	-15%	-2%	1
Cc1cc(C)cc(Nc2ccc([N+](=O)[O-])nc2[N+](=O)[O-])c1	4%	9	0%	-3%	-42%	0
CCN(Cc1ccccc1)C(=O)C(CC(C)C)NS(=O)(=O)c1ccc2c(c1)CCN2C(C)=O (configuration not stated)	5%	/	-4%	18%	/	/
Cc1c(CCCl)c(Cl)n2c(nc3ccccc32)c1C#N	12%	13	1%	2.2µM*	-93%	-1
CCOc1ccc(C(=O)CCN2CCCCCC2)cc1	1%	-1	1%	0.25µM*	-101%	-1
SMILES	TrxR1 substrate	Giardia killer	mIDH1 inhibitor	rTrxR1 inhibitor	BRCA1 expr act	IL2 activator
COc1cccc(C(=O)NN2C(=O)C3C4C=CC(O4)C3C2=O)c1 (configuration not stated)	-3%	-7	-3%	28µM*	-14%	-1
CCc1ccc(-c2nc(CS(=O)CC(=O)NC3CC3)c(C)o2)cc1 (configuration not stated)	-5%	-6	-3%	16µM*	0%	0
Cc1ccc(-n2cc(C(=O)OCc3ccc(Cl)cc3)c3ccccc3c2=O)cc1	-3%[57.1 µM]	/	-7%	-3%[57.1 µM]	/	/
COc1ccc(NC(=O)CSc2nc3c(oc4ccccc43)c(=O)n2-c2ccccc2)cc1OC	1%	/	-3%	13%	6%	/
CC(C)c1ccc(C(=O)CSc2ncn[nH]2)cc1	10%	-16	10%	-24%	14µM*	-3
CCOc1ccc2cc(C(=O)c3ccccc3)c(=O)oc2c1	0%	-13	0%	-1%	10µM*	-1
